This note sets out measurements from PubChem BioAssay AID1671202 (University of Kansas High Throughput Screening Laboratory, 2021).

The structures appear in SMILES notation. In all, about 190,000 compounds went through this assay and about 6,900 (3.6%) were called active. The sample as a whole holds a higher share of actives than the screen did. Unmarked numbers belong to inactive results. Rule as the data show it: active = inhibition above about 50%; inactive = the rest.

For the test, the target named is Huntingtin (Homo sapiens) (UniProt P42858). Kind of test: mutant huntingtin-calmodulin interaction inhibitors – biochemical, AlphaScreen, primary screen (AID 1671202).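 Also: 0% = both proteins with DMSO and 100% = one protein alone.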 As to conditions: AlphaScreen His-mHTT/GST-CaM binding, luminescence; at 15 µM, active compounds read high. For orientation: Alpha assays give light when donor and acceptor beads are brought close together.
Chain of Huntingtin (Homo sapiens) (P42858 whole entry, looked up, stated change not applied): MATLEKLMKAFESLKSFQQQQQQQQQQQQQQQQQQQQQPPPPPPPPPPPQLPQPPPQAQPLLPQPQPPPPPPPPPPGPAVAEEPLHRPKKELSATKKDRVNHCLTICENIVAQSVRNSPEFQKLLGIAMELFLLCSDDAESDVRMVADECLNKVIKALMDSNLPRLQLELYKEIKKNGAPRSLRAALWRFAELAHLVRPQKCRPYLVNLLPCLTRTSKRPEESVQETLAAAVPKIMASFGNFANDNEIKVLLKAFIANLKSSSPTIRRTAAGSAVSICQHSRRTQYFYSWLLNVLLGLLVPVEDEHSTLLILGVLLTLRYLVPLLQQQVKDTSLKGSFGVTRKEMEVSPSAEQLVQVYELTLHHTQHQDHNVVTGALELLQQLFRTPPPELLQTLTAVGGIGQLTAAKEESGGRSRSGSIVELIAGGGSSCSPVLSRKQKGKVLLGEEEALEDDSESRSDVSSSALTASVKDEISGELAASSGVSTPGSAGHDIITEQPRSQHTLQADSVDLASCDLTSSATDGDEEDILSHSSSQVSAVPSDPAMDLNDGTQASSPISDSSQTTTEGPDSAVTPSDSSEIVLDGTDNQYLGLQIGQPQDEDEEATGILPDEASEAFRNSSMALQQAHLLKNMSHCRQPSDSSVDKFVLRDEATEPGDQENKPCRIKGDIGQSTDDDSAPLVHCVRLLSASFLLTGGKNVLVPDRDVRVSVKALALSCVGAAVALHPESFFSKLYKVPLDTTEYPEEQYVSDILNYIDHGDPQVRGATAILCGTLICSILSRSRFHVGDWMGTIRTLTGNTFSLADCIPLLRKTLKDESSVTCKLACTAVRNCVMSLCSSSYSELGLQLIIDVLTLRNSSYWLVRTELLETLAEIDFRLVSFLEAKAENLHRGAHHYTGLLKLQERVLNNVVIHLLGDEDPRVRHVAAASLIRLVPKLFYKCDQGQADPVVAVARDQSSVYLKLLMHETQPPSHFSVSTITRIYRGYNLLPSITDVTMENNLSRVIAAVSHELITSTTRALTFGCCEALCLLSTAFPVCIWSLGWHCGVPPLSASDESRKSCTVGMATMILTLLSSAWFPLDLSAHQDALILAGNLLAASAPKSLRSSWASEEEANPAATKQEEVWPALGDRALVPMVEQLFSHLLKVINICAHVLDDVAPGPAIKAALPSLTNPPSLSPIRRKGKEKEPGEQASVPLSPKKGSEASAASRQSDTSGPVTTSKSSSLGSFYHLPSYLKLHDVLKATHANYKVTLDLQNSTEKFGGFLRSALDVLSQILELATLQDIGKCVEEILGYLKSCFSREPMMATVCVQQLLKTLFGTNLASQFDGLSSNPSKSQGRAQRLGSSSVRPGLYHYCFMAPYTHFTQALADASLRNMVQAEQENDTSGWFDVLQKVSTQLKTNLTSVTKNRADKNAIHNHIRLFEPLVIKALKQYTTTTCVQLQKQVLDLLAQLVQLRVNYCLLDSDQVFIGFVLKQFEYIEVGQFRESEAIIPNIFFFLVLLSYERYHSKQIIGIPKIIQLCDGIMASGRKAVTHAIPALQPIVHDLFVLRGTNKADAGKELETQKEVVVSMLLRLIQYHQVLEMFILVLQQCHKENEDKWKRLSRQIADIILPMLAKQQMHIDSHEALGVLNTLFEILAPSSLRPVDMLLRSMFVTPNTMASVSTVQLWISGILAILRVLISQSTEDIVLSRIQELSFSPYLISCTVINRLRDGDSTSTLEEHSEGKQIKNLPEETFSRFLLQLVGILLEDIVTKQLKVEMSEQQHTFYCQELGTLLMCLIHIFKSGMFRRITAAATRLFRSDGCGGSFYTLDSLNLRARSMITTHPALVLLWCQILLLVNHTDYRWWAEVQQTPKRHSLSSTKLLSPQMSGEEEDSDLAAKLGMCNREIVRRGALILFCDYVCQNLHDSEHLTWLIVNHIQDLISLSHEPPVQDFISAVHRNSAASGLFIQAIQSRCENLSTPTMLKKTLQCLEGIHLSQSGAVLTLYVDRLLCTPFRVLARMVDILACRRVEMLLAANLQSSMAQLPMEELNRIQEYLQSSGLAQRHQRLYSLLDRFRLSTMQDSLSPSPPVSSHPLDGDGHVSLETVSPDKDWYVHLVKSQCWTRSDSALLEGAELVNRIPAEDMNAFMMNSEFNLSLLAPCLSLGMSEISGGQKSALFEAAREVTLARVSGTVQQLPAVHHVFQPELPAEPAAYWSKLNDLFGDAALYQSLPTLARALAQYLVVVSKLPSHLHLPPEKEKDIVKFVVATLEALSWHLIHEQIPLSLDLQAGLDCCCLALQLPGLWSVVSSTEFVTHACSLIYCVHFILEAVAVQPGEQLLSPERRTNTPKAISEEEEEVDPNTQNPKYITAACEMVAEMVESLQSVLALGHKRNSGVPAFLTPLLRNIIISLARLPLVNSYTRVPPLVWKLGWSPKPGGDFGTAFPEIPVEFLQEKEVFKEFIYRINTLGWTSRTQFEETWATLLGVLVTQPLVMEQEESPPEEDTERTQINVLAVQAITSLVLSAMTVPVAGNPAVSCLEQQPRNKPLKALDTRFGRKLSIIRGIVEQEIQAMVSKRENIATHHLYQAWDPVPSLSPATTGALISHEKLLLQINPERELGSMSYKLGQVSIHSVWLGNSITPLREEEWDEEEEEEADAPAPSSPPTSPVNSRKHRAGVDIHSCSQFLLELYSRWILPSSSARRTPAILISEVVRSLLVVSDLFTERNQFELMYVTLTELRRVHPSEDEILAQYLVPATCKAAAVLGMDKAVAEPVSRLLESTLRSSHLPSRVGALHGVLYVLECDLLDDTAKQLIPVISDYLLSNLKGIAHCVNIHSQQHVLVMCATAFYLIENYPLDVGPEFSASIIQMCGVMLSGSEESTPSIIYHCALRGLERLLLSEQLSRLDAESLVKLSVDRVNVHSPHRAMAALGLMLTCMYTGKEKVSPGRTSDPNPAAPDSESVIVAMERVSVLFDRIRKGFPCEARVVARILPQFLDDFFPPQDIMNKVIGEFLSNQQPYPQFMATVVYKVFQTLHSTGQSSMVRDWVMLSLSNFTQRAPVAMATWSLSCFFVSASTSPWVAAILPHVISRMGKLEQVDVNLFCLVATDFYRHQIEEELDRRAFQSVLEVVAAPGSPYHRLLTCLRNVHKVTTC
The inhibition is the drop in the measured response relative to a control, in per cent. Turning to `CC(C)C[C@@H](CO)N1CCN(Cc2ccc(O)cc2)CCC1=O`, the inhibition was -0.4%.

For `Cc1nnc2ccc(S(=O)(=O)N(Cc3ccc(F)cc3)c3ccccc3)cn12`, the inhibition was 54.8% (active).

`Cc1nc(N=C(N)N)nc2c(C)cccc12`: the inhibition was 25.3%.

For the compound `CCCCCCOc1ccc(NC(=O)CC2SC(=N)NC2=O)cc1` (centres undefined), the inhibition is 1%.

Turning to `CN(C)c1ccc(C2Nc3ccccc3NC3=C2C(=O)CC(c2ccc(Cl)cc2)C3)cc1` (centres undefined), the inhibition is 63% (active).

Regarding `N#Cc1ccc(C(=O)NCc2[nH]nc3ccccc23)cc1`, the inhibition is 64.3% (active).

As for `COc1cc(CN2CCN(Cc3cc(OC)c(OC)cc3OC)CC2)cc(OC)c1`, the inhibition was 7.3%.

As to `O=C(O)/C(=C\c1cccc([N+](=O)[O-])c1)NC(=O)c1ccco1`, the inhibition is -2.8%.

With `Clc1ccccc1CN1CCc2nc(Nc3ccc4c(c3)OCO4)ncc2C1`, the inhibition is 87.4% (active).

Regarding `CN(CCc1ccccn1)C(=O)C1CCCN(c2cnn(C)c(=O)c2)C1` (centres undefined), the inhibition is -0.11%.

Turning to `c1ccc2c(c1)CC1(CCCCC1)N=C2N1CCOCC1`, the inhibition is -5.33%.

In the case of `CCOc1ccccc1NC(=O)N1CCC(N2CCN(Cc3ccccc3)C2=O)CC1`, the inhibition was 4.68%.

Turning to `O=S(=O)(c1cccs1)N(c1ccccc1)C(F)F`, the inhibition was -18.8%.

Take `CC(C)Oc1ccc(C(=O)N2CCN(Cc3nc(-c4ccco4)cs3)CC2)cc1`: the inhibition was 9.1%.

On to `Oc1ccc2c(c1)OCC1c3cc4c(cc3OC21)OCO4` (centres undefined), for which the inhibition was 65.8% (active).

For `CC12C=CC(O1)C1C(=O)N(c3ccc(Cl)c(C(=O)O)c3)C(=O)C12` (centres undefined), the inhibition is -2%.

As to `CCCCS(=O)(=O)N1CC=C(c2cn(CC)c3ncccc23)CC1`, the inhibition was 8.9%.

As for `N=C1S/C(=C\c2ccc(-c3ccccc3[N+](=O)[O-])o2)C(=O)N1c1ccc2c(c1)OCO2`, the inhibition was 26%.

Regarding `Cc1cc(Cl)ccc1OCC(=O)NCCc1nc2ccccc2[nH]1`, the inhibition was 19%.

In the case of `COc1ccc2oc(=O)c(-c3nnc(Nc4ccc(C)cc4)s3)cc2c1`, the inhibition was 3%.

For the compound `CNC(=O)C(=O)Nc1ccc(OC)cc1`, the inhibition was 2%.

As to `Cc1cc(C(=O)NCC(c2cn(C)c3ccccc23)N(C)C)no1` (centres undefined), the inhibition is 0.7%.

On to `O=C(NCc1cccnc1)c1cnn2c1NC(c1cccs1)CC2C(F)(F)F` (centres undefined), for which the inhibition is 4.91%.

As to `Cc1nc(NC(=O)Cc2csc(NC(=O)c3ncccn3)n2)sc1C`, the inhibition was 98% (active).

Take `COc1cc(/C=C2/C(=O)N(c3ccc(Cl)c(Cl)c3)N=C2C)cc(Br)c1O`: the inhibition was 75% (active).

For the compound `C=CCOc1ccc(/C=C2\SC(=O)N(c3ccccc3)C2=O)cc1OC`, the inhibition was 3%.

For the compound `Cc1cccc(CN2Cc3cccc4c3[C@H](C=CC4)CC2=S)c1`, the inhibition is 3.5%.

As to `COc1ccc(C2=NN(C(=O)CN3CCN(C)CC3)C(c3ccccc3C)C2)cc1` (centres undefined), the inhibition was 42%.

In the case of `Cc1ccc(C2CC(c3cccc(F)c3)=NN2C(=O)CN2CCOCC2)cc1` (centres undefined), the inhibition was 67.8% (active).

For `COc1ccc(N2CCN(CC(O)COc3ccc(C(C)=O)cc3)CC2)cc1` (centres undefined), the inhibition is 3.7%.

For the compound `COc1ccc(-c2ccc(CN3C(CC(C)C)C(=O)N(Cc4cn(CC5CCCCC5)nn4)CCS3(=O)=O)cc2)cc1` (centres undefined), the inhibition is 3.9%.

In the case of `N#CC1=C(N)Oc2n[nH]c(C(F)(F)F)c2C1c1cccnc1` (centres undefined), the inhibition is -2%.

For `Cc1ccc(C(=O)N2CCC(CC(=O)NCCN3CCCCCC3)CC2)cc1`, the inhibition is 13.3%.

As for `COc1ccc(C2CC(C(F)(F)F)n3ncc(C(=O)Nc4cc(C)ccc4C)c3N2)cc1OC` (centres undefined), the inhibition was 27%.

Take `CCCCN1CCN(C(=O)c2cn3cc(C)ccc3n2)CC1`: the inhibition was 0.1%.

On to `COc1ccc(C2=NOC(C(=O)N3CCN(c4ccccc4)CC3)C2)cc1` (centres undefined), for which the inhibition is -6.03%.

On to `Cc1cc(Br)ccc1NC(=O)C(NS(=O)(=O)c1cccs1)C(C)C` (centres undefined), for which the inhibition was -6%.

As to `CCOc1ccc(-c2nn(C)c(C)c2Oc2ccccc2)c(O)c1`, the inhibition is -3.5%.

As for `O=C(c1ncn[nH]1)N1CCN(Cc2ccccc2)CC1`, the inhibition was 90.3% (active).

`O=C(/C=C/c1ccco1)Nc1c2c(nn1-c1ccc(Cl)cc1)CSC2`: the inhibition was 98% (active).

`CCN(Cc1ccccc1)C(=O)c1sc2ccccc2c1Cl`: the inhibition is -67.9%.

For the compound `O=C1C2CC(Br)C(Br)CC2C(=O)N1c1ccc([N+](=O)[O-])cc1` (centres undefined), the inhibition is 0%.

In the case of `Cc1ccc(-c2cc3c(N4CCC(C(=O)NCc5cccnc5)CC4)nccn3n2)cc1C`, the inhibition is 59.9% (active).

With `O=C1c2ccccc2C(=O)c2c(NC(=O)c3c(F)cccc3F)cccc21`, the inhibition is 1%.

`Cc1cc(CNC(=O)CSc2ccncc2)no1`: the inhibition is -14.6%.

For the compound `O=C(Nc1cc([N+](=O)[O-])ccc1Cl)c1ncn[nH]1`, the inhibition was 4%.

With `CCCCC(=O)Nc1n[nH]c(C)c1-c1ccc(Cl)cc1`, the inhibition is 2.8%.

On to `COc1cc(NS(=O)(=O)c2ccc(Nc3nc(-c4cccnc4)cs3)cc2)nc(OC)n1`, for which the inhibition was 25.8%.

With `CC1CN(C(=O)C2(c3ccccc3)CC2)CC1c1nc(-c2cccnc2)no1` (centres undefined), the inhibition was 29.4%.

`COc1cc(OC)c(N2C=C(C#N)S(=O)(=O)c3ccc(F)cc32)cc1Cl`: the inhibition is -0.3%.

Regarding `Cc1onc(-c2ccccc2)c1C(=O)Nc1ccc(S(N)(=O)=O)cc1`, the inhibition was -0.8%.

For the compound `Cc1ccc2nc(C(=O)NCc3cc(F)ccc3F)cn2c1`, the inhibition was -9%.

As to `N#Cc1ccc(C(=O)N2CCC(COc3ccc(C(=O)N4CCCC4)cc3)CC2)cc1`, the inhibition is 3.57%.

`CC(=O)c1c(C(C)=O)c(C)n(Cc2ccco2)c1C`: the inhibition was 1.2%.

Consider `CCCc1ccc(Oc2cn[nH]c2-c2ccc(OC)cc2O)cc1`, for which the inhibition was 51% (active).

As for `N#CCn1cccc1-c1nc(-c2ccncc2)no1`, the inhibition was 38.7%.

As to `Cc1cc2c(N3CCCC(C(=O)Nc4cccc(F)c4)C3)nccc2s1` (centres undefined), the inhibition is -8.41%.

Regarding `COc1ccc(S(=O)(=O)N=C2C=C(Br)C(=O)c3ccccc32)cc1`, the inhibition is 31%.

Regarding `Cn1cccc1C(=O)N1CC2CC1CC2NS(=O)(=O)c1cccs1` (centres undefined), the inhibition was 14.1%.

Consider `O=C(CSc1nc2[nH]ncc2c(=O)n1-c1ccccc1)NCc1cccc(Cl)c1`, for which the inhibition was 8%.

Take `Brc1ccc(CSc2cccc3cccnc23)cc1`: the inhibition is 54% (active).

Turning to `COc1ccc(C2=NN(C(C)=O)C(c3cc4cc(C)ccc4nc3Cl)C2)cc1OC` (centres undefined), the inhibition is -3%.

Regarding `Cn1c(=O)c2c(-c3ccccc3)n(-c3cccc([N+](=O)[O-])c3)cc2n(C)c1=O`, the inhibition is 38%.

Consider `Cc1ccc(OCC(O)CN2CCCC2)cc1C` (centres undefined), for which the inhibition is 1.8%.

Regarding `COc1ccc(Br)cc1C=C(NC(=O)c1cc(OC)c(OC)c(OC)c1)C(=O)N1CC2CC(C1)c1cccc(=O)n1C2` (centres undefined), the inhibition is 73.4% (active).

In the case of `O[C@H]1C[C@H](c2ccc(Cl)cc2)N(Cc2cccs2)C[C@@H]1n1cc(C2CC2)nn1`, the inhibition is 100% (active).

As to `COc1ccc(-c2nnc(N3CCC(C(=O)NCc4cccc(OC)c4)CC3)o2)cc1`, the inhibition was 21%.

As to `CC(C)(C)NC(NC(=O)c1ccc(Br)cc1)C(Cl)(Cl)Cl` (centres undefined), the inhibition is -11%.

Take `CC(C)Oc1ccccc1OCCNCc1ccco1`: the inhibition is -1.4%.

With `CCc1ccc(OCC(O)CN2CCN(c3ccccc3F)CC2)cc1` (centres undefined), the inhibition is -21.8%.

As to `COc1ccc(C2CC(=O)Oc3ccc(C(C)(C)C)cc32)cc1` (centres undefined), the inhibition was -22.8%.

For `CC1CN(C(=O)COc2cccc3c2OC(C)(C)C3)CC(C)O1` (centres undefined), the inhibition was 1.8%.

As to `O=S(=O)(c1ccc(Cl)cc1)N1CCSC1c1ccccc1Cl` (centres undefined), the inhibition is -18%.

Turning to `COc1ccc(CNC(=O)C(=O)Nc2ccc(OC)cc2)cc1`, the inhibition was -2.2%.

Consider `CNc1nccc(N2CCC(CC(=O)N3CCN(c4ccccc4)CC3)CC2)n1`, for which the inhibition is 13.2%.

`COc1ccc(C(=O)C=Cc2ccc(C)cc2)c(OC(=O)c2ccco2)c1`: the inhibition was 17%.

Take `Cc1cc(OCC(=O)N2N=C(C(F)(F)F)CC2(O)C(C)(C)C)ccc1Cl` (centres undefined): the inhibition was 100% (active).

Take `CCC(C)NC(=O)c1cc2nc(-c3ccc(Cl)cc3)cc(C(F)(F)F)n2n1` (centres undefined): the inhibition is -6%.

Turning to `Cn1nc(-c2nc(Cc3ccccc3)no2)c2c1CCN(C(=O)c1ccccc1Cl)C2`, the inhibition is 6.74%.

`COc1cccc(N/C=C(\C#N)c2nc(-c3ccc(Cl)cc3)cs2)c1`: the inhibition was -2%.

Take `COc1ccc(OC)c(C2C3=C(CC(C)(C)CC3=O)Nc3ccccc3N2C(C)=O)c1` (centres undefined): the inhibition was 8.9%.

Consider `CC1(C)CC(=O)c2sc(NC(=O)C(C)(C)Oc3ccc(Cl)cc3)nc2C1`, for which the inhibition was -1%.

For the compound `CCOC(=O)C1CCN(C(=O)C2CCc3sc(C(=O)N4CCCCC4)cc3C2)CC1` (centres undefined), the inhibition is 4.24%.

`OC(COc1ccccc1Br)CN1CCN(Cc2ccccc2)CC1` (centres undefined): the inhibition was -4%.

For the compound `Cc1ccc(Sc2nccnc2N2CCC(C(=O)N3CCN(C)CC3)CC2)cc1`, the inhibition was 10.6%.

On to `COc1ccc(-c2nc(COc3cc(C)ccc3F)no2)cc1`, for which the inhibition was -32.4%.

In the case of `O=C1C(c2ccc(F)cc2)N(C2CCCC2)C(=O)CN1C1CCCCCC1` (centres undefined), the inhibition was -6%.

Take `O=[N+]([O-])c1ccc(CN2CC(N3CCC(c4ccccc4)CC3)CS2(=O)=O)cc1` (centres undefined): the inhibition was 50.1% (active).

Consider `Cc1ccc(NC(=O)CC2COc3ccccc3NC2=O)cc1C` (centres undefined), for which the inhibition was -3.7%.

Turning to `CCS(=O)(=O)NCc1nnnn1-c1ccc(F)c(F)c1`, the inhibition is -8.6%.

`CN(C)C(=O)c1cc2c(s1)CCC(C(=O)Nc1ccc(F)cc1F)C2` (centres undefined): the inhibition was 3.95%.

On to `COCCN=C1Nc2ccccc2CNC12CCN(C(=O)c1cccc(C(F)(F)F)c1)C2` (centres undefined), for which the inhibition was 18.7%.

On to `C=CCNC(=O)c1cc(=O)[nH]c2c(Cl)cccc12`, for which the inhibition is 2.2%.

Regarding `CC(C)NC(=O)c1cn(-c2ccc(F)cc2)nn1`, the inhibition is 3.4%.
